According to the supplement of paper PMC3334620:
The full ranking holds about 33,000 sequences; the median of “E-score (-0.5 to 0.5)” is about -0.056, and the highest 2% start at about 0.38. Shown is part of a subset that was picked to be rich in the highest values.

target: Stb4 (UniProt P50104); experiment: PBM E-score (8-mer binding enrichment) (E-score (-0.5 to 0.5)); higher = stronger / more preferred TF binding; details: protein concentration: 200 nM; construct: GST-DNA-binding domain
Description: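 Universal 'all 10-mer' protein binding microarrays (Agilent AMADID 015681) probed with GST-tagged S. cerevisiae TFs (full-length or DBD) made by in vitro transcription/translation (PURExpress), about 100-200 nM. Bound TF was detected with fluorescent anti-GST. Each ungapped 8-mer (which stands for itself and its reverse complement) is scored by the PBM enrichment score (E-score), a modified Wilcoxon-Mann-Whitney statistic from -0.5 to +0.5, computed with the Universal PBM Analysis Suite. Scale: above 0.35 generally sequence-specific binding.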

Chain of UniProt P50104 (P50104 whole entry, the tested form may be a part): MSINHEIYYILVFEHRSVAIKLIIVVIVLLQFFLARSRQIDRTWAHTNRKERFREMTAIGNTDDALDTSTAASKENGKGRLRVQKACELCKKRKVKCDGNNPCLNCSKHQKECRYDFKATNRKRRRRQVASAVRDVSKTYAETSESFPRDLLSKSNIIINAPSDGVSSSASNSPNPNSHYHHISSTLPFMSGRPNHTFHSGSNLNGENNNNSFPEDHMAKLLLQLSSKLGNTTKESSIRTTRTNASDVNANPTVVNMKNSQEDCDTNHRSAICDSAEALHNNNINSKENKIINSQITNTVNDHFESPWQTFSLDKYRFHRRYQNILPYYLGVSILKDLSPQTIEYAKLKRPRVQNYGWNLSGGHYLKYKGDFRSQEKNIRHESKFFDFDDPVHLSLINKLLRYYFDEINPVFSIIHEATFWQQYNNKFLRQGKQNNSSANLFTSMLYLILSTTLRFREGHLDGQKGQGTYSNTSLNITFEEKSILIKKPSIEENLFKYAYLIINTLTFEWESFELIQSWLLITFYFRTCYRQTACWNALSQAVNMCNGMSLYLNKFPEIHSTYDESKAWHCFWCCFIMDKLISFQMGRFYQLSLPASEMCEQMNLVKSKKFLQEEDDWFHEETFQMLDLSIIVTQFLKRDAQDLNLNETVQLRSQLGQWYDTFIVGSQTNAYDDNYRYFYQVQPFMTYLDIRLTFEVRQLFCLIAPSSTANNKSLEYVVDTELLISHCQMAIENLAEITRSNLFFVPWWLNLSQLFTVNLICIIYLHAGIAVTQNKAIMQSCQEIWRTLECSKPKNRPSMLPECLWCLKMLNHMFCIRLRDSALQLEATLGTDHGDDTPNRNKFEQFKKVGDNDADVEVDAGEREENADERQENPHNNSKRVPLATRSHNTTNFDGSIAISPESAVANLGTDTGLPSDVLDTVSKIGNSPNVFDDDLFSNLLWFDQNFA

Sequence	PBM E-score
CCCAGAGC	-0.299
CTTCGAGA	-0.257
AACGAGCT	-0.256
CGCGGATA	0.4
AATAGGAG	-0.317
TCACCCAA	-0.112
CAGGCACA	-0.178
TCGGGACA	0.408
TAACCCGA	0.385
TCCGAAAA	0.441
ATTCACAA	-0.0973
ATATTCCG	0.393
GTTTCGTA	0.128
CCGAATAA	0.381
GCTCGGAA	0.482
GACCCGAA	0.428
AAGCCAAG	-0.0879
CGCATCCA	-0.126
ACGAGCCG	0.292
ACTTTTCG	0.0867
ACCCGCGT	0.188
AGCTCGCC	-0.0787
ATATCCGG	0.424
GGGCCACA	-0.0749
ATCCTCTG	-0.208

Sequence	PBM E-score
ATAGGATA	-0.00309
ATTCCGGA	0.405
AAAGACAT	-0.14
AGGATCGA	0.00545
CGGATGAA	0.433
CGGGTATA	0.418
CCGGTAGA	0.264
ACATCCGT	0.348
GCACCCGC	0.285
CACTCTTC	-0.0762
ATAACGCA	-0.0729
ATCTATGA	-0.0937
AACAGGAA	-0.219
CGGAAACC	0.347
AACCGCGG	0.291
CATCTCGA	-0.252
ACGTCGGG	0.349
GGATCGGA	0.402
CCCGGAGG	0.206
ACAGCCGA	0.383
ACGGCTAG	0.12
ACCCGATC	0.333
ACGAGCCC	-0.198
CATACAGA	-0.0776
CCTATCCG	0.391

Sequence	PBM E-score
CGCTATAC	0.0197
CCGGGGTA	0.155
GCGAGCGA	-0.0989
AAGTTCGC	-0.187
CGGATATC	0.426
GGGATGTA	0.109
CTAGCCCC	-0.0513
ACTAGGTA	-0.202
ACGAGAGC	-0.151
ACGAAGAA	-0.0766
CAGAACGC	-0.126
CTTTTCAC	-0.191
CCTCGGAA	0.484
ATCGGCAA	0.366
GTTGCCAA	-0.164
GGGGAATA	-0.0405
AGGAAGTC	-0.19
GGTTCCAA	0.196
CGTTCGGA	0.465
ACCTCTAC	-0.0322
CGCGGATC	0.263
CCGACGCG	0.397
GAACCACC	0.218
CCGGTCCA	0.0504
TATGCCAA	-0.209

Sequence	PBM E-score
ACAAACCC	0.0864
ACGAAAAC	0.154
AAATCATG	-0.27
CCTGGCAC	-0.00805
CATTCCGG	0.358
CTCGGACC	0.412
AGGTACGA	-0.0929
AGATCAGC	0.0618
CGCTCGCC	-0.0544
GACGTACC	-0.0237
AGGAAGCA	-0.109
CCTCGGAC	0.321
ATATCGGA	0.383
CGCCTGCC	-0.0366
CCTTCGGA	0.474
CACCGAGA	0.222
CGTGCTTA	-0.0565
ATGCGAGC	-0.123
TCCGAAGA	0.458
CTCGGGAC	0.45
CCACCCGC	0.194
ATCCGGCG	0.368
CACCGAGC	0.295
ATCCGGCA	0.38
ATTCGGCG	0.333

Sequence	PBM E-score
AGGATCAC	-0.249
GGATCGAA	0.214
TCTAGAGA	-0.256
CCAGGTCG	-0.247
CGCGAGAC	-0.0463
CCGCCGAC	0.217
ATTTTCCA	-0.0573
GGGTCTCA	8e-05
AACGCACC	-0.0468
GCCCCGGA	0.385
ACATCGAC	-0.0835
ATGAAAAT	0.0835
AATTCCGA	0.46
CGGAGACG	0.235
CCCAGACG	-0.17
GATGCGGC	0.0547
GAGCAGGC	-0.135
AGGTTCGG	0.403
ACTTCCGC	0.379
ACATAATA	-0.153
GTAGCCAA	-0.025
AATATTCC	0.347
CCTGGTCC	-0.116
CACACATG	-0.15
AGTGCGAC	0.0915

Sequence	PBM E-score
ACGCTCGA	-0.198
CTCGGCAA	0.458
CACGGTCA	-0.197
CGATGATA	0.122
CGGAACGC	0.407
CGAGTAAC	0.166
ACAGATCG	-0.0736
CACCTCGC	0.0165
AGGTTCCC	-0.0987
CAGAACTA	-0.0215
CCCTCGGA	0.464
AAGCCGAC	0.26
CGCTCGTA	-0.176
ATCTGACA	-0.0757
CGAGAAGA	0.0362
AGGGGAAT	0.0637
AGTGATTG	-0.0135
GGCCTAAA	-0.102
AATCGGGC	0.159
ACTCGGCC	0.232
ACCCGACC	0.382
GCGGATGA	0.304
AAGTCGGG	0.306
ACATCGGA	0.346
ATCCCAAA	0.0397

Sequence	PBM E-score
ACGGCAGA	0.156
GCGAAAGA	-0.166
CAACTACG	-0.0502
CTCGGCCA	0.251
ACGCCGTA	-0.208
CCGGAAGC	0.395
GGGCCGCA	0.134
ATTTGAGG	-0.0518
ATCCGACG	0.452
CTTCGGAC	0.386
CGAGCCGA	0.399
GTCGGGTA	0.445
GTTCCGCA	0.293
ATTAACCA	-0.136
ACGAACGC	-0.15
CCATCCGA	0.453
GGCTCGAA	-0.0314
AATAGTCT	-0.236
AAAACCCA	-0.0723
CGTCGGTA	0.294
ATCCGATG	0.437
GGCGAGAC	-0.245
CGGAAGTA	0.419
ACGTTCAG	-0.252
AGCATCCT	0.0794

Sequence	PBM E-score
AGTCGGAT	0.429
CATATCCC	0.0584
CCACCGCG	-0.00158
CCCGCAAC	0.228
CCTTCCTA	-0.354
GAGTAATC	-0.0725
CTTCCGAC	0.457
GCTGCCGA	0.378
CTGAACAA	-0.0548
ACCGAGTC	0.244
TCCGAGGA	0.453
ACTCATTG	-0.0916
ATACCCGC	0.328
AGTTCCAA	0.012
CGGATAAA	0.465
GTCAGAAA	-0.203
CGGACCGC	0.29
GAACGTCA	-0.175
CACCGAGG	0.308
CGGATAGA	0.454
GCCCAGGA	-0.0894
GTCGGCTA	0.377
GATTCGTA	0.0772
CCAAACTC	-0.0175
CGCCCGGA	0.328

Sequence	PBM E-score
AATGTGGA	-0.0863
CTGGCAGC	-0.168
AGCCGGAC	0.239
TACCCGTA	0.31
CCACTCCA	-0.146
ATTCCGGG	0.353
ATCCGAAT	0.48
CGCCGATC	0.241
GCGAGCTA	-0.0842
CGCCCGAG	0.328
GATTCAGA	-0.121
ACCTCGGC	0.415
CTGGTAGC	-0.224
TCATCCGA	0.473
ATGCCGAA	0.433
AGGGCTGC	-0.134
ACGCTTTG	0.035
AGGAACTA	0.0365
CCACTCTC	0.0625
ACGCAAAT	-0.00753
CCGGCACA	0.307
GCGAGGCA	0.0697
GCGGGAAA	0.306
CTAGCCAC	-0.287
ACTCCGAT	0.242

Sequence	PBM E-score
GCCCGGAA	0.423
CGGGAATA	0.417
CACGGATG	0.338
CGTATTGA	-0.271
CACCCTCG	0.0812
GTCGAGAA	-0.277
CCGATATC	0.297
GCCCGAAC	0.262
AAAAGGGC	-0.141
CCGAGCGG	0.431
CAAATCTA	-0.211
GCACGGAC	0.13
ATATTCCC	0.32
CTCGGGTC	0.434
AAATTCGT	0.117
AACTCGGA	0.426
ATCCCGAC	0.387
ATGATTTC	0.0687
CGTCCGGA	0.3
ATCTCGCG	-0.0115
CGTATGGA	-0.0248
TCGAGGAA	-0.13
CGAACCGA	0.397
TAGCCTCA	-0.198
GTACCGAA	0.358

Sequence	PBM E-score
AGCCCGTC	-0.0989
GTTCCCAA	-0.009
AGAGGGAT	-0.271
CAGCCGAA	0.392
ACGATCAT	-0.174
CAAAATCA	-0.00631
GAATACCC	0.341
CATCCGAG	0.481
TTCGAGAA	-0.207
AGTCACTG	-0.274
CCGGTCAC	0.108
TACGGAAA	0.322
CCGATACG	0.307
CCAGTTGC	-0.0304
ACGAGGTA	-0.0352
CTTTCCCA	-0.053
GACGGAGA	0.187
AACAACTT	-0.165
ACCATACC	0.044
CACGGTGG	-0.061
CCAAGTCC	-0.104
GCTTCCTA	-0.0701
CTTGCCTA	-0.286
AATGGGGC	-0.232
CCGAGTAC	0.383

Sequence	PBM E-score
GTATCCCA	-0.0937
AAGACTCC	-0.0274
AGTTCGGG	0.426
CGGATCCG	0.462
CTTGCCGC	0.18
AGTCGTAT	-0.147
CCCCGAAC	0.338
GCGGAACC	0.284
ACCGAGAG	0.342
AAAAATCG	0.0452
AACTTCGG	0.408
GTTCTATA	-0.173
GGGAACGA	0.0562
CCCGGAGC	0.32
ACGAGCAC	-0.133
CAGCGGTC	-0.186
GGGATATA	0.168
ACCGGATG	0.385
ACGGCAAA	0.243
AGTGCACC	0.0754
TGGATAAA	0.027
CCCCCCTA	-0.178
CTCCCGGA	0.329
GAGGAGTA	-0.00803
CGTCTTTA	-0.0915

Sequence	PBM E-score
GTAACGGA	0.281
ATGCGGAG	0.0793
AATATCCC	0.247
ACGATTGG	-0.176
AGCGGAAT	0.141
ACCGGATA	0.388
ATTCTCCG	0.264
AACTCGCA	-0.278
AACGGCAT	0.232
AGCTTCGA	-0.189
AATATCCG	0.452
AACGGAAA	0.393
ACGAGATA	-0.184
ACGGAAAA	0.325
CCCGCCGA	0.367
TCCTAGGA	-0.093
GGCCGAAC	0.313
AACGTCGC	-0.129
GCATGAAA	-0.101
TAGTCGCA	-0.0285
CACTCTAA	-0.151
CCTCCACC	-0.0886
ACCGAGGT	0.392
CAACCGAA	0.289
GACAGATC	0.0617

Sequence	PBM E-score
CTAGGCAG	-0.169
CGGATACG	0.409
GCACCATA	-0.021
CCTTCGCA	-0.236
CCCCGACA	0.16
CTTCCGTA	0.379
TGCGAACA	-0.144
CATCGGTA	0.345
CCGAGAAG	0.386
ACATTGAT	0.0749
AAGCGGCA	0.133
TGTCGGAA	0.416
TCTCCAAA	-0.144
GAAGTTGA	-0.085
AGCATCCA	-0.115
CATCGGGA	0.331
GGCGGATA	0.374
AATTCGAA	-0.191
TCAGCCCA	-0.11
ATCCGATA	0.448
AGGAACTG	-0.148
AATTCCGC	0.246
GTGAAGAA	-0.139
AGTTAGAG	-0.174
CGCAGGAA	-0.0189
